# Laboratory results from publication PMC7862700, “An all-to-all approach to the identification of sequence-specific readers for epigenetic DNA modifications on cytosine”.
# Key:
# Assay in all cases: DAPPL (digital affinity profiling via proximity ligation, sequencing); 10 mM Tris-HCl pH 7.5, 50 mM NaCl, 1 mM DTT, 4% glycerol, room temperature, 30 min; GST-TFs on glutathione beads, 16-mer random dsDNA library, 0.1% formaldehyde crosslink after washing; high values mean tight binding
# Conditions in all cases: protein: recombinant; tags: N-terminal GST; dsDNA, one strand shown
# ELK1 = molecular target: T1, ELK1 (Homo sapiens, UniProt P19419 1-428)
# T1 sequence: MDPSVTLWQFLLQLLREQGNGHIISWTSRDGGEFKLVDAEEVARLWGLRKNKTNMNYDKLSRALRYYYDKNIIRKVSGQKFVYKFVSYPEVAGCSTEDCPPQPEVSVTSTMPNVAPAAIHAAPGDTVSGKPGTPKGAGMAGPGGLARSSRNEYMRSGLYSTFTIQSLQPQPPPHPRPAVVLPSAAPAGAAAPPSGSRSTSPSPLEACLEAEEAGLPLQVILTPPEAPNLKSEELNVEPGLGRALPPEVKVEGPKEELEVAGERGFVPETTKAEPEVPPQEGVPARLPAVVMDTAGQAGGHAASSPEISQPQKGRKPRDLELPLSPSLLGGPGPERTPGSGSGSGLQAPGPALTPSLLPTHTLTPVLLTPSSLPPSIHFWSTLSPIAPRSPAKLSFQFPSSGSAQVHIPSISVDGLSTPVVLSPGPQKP
# How it was run: (§1)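 Yeast served to express human transcription factors as GST fusions, which were then captured on glutathione beads and labelled with DNA barcodes. Pooled with a tag-only sample, they were incubated with 200 nmole of a 16-mer random double-stranded DNA library for 30 min at room temperature in Tris/NaCl/DTT/glycerol buffer, washed, crosslinked with 0.1% formaldehyde, ligated by proximity, amplified by PCR and sequenced. Dividing each hexamer's read frequency for a factor by its frequency for the tag-only sample gives the binding signal.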
# ETV7 = molecular target: T2, ETV7 (Homo sapiens, UniProt Q9Y603 1-341)
# T2 sequence: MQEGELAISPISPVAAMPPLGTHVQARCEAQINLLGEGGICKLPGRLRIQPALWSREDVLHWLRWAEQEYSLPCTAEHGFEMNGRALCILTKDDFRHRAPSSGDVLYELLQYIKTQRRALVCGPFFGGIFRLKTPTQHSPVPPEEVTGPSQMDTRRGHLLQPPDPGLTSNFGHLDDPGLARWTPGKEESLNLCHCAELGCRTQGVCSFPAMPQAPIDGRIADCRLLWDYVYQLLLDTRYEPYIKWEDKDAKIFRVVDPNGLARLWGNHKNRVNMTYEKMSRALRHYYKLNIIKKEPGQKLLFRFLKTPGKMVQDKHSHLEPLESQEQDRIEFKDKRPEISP
# How it was run: as §1
# ETV3 = molecular target: T3, ETV3 (Homo sapiens, UniProt P41162-2 1-143)
# T3 sequence: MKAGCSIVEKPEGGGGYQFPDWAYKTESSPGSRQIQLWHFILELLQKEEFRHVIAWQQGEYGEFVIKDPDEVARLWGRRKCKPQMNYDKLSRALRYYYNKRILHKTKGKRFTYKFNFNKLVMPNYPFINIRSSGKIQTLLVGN
# How it was run: as §1
# GABPA = molecular target: T4, GABPA (Homo sapiens, UniProt Q06546 1-454)
# T4 sequence: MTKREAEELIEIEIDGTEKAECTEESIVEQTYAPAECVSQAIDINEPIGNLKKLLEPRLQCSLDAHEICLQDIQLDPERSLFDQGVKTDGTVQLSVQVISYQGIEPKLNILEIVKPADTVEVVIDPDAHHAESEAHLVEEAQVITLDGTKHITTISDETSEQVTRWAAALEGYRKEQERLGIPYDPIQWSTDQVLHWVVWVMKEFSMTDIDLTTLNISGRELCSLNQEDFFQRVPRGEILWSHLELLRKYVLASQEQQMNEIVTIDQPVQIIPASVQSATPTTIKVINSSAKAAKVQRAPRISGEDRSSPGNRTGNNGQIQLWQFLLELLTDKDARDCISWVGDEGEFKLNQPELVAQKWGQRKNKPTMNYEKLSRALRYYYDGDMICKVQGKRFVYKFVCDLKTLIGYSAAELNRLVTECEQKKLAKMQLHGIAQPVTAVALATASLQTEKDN
# How it was run: as §1
# ERG = molecular target: T5, ERG (Homo sapiens, UniProt P11308 1-479)
# T5 sequence: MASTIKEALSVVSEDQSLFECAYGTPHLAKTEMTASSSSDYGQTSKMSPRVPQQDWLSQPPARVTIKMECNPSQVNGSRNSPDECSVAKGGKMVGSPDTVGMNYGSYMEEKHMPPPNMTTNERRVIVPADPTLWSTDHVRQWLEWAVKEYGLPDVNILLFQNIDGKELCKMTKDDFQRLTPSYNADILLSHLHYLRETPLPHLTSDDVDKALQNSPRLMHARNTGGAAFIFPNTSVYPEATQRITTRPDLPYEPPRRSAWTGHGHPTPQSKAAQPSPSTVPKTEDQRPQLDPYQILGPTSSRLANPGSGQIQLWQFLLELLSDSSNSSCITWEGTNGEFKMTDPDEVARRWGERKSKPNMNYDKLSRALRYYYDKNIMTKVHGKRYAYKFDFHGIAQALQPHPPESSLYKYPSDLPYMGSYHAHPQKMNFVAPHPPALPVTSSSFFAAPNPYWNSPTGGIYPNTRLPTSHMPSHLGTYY
# How it was run: as §1
# SPIB = SPIB (Homo sapiens, UniProt Q01892 1-262)
# How it was run: as §1
# ELK3 = molecular target: T6, ELK3 (Homo sapiens, UniProt P41970 1-407)
# T6 sequence: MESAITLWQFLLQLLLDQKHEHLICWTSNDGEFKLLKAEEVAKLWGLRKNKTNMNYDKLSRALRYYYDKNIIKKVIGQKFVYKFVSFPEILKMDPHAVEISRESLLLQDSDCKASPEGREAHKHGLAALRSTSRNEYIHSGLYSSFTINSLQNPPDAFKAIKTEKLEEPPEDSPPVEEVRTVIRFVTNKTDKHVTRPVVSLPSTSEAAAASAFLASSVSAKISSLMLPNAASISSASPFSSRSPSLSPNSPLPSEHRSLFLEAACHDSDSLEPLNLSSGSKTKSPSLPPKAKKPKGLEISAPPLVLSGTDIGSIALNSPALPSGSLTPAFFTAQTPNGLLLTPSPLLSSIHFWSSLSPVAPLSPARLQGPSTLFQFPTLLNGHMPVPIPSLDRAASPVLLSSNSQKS
# How it was run: as §1
# SPIC = molecular target: T7, SPIC (Homo sapiens, UniProt Q8N5J4 1-248)
# T7 sequence: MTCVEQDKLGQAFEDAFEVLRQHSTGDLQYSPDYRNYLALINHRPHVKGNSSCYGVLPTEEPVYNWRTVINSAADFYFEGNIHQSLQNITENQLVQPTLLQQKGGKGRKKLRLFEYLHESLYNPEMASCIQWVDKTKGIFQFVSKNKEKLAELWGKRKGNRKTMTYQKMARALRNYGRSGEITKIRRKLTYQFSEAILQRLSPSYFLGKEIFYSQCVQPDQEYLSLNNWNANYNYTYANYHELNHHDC
# How it was run: as §1
# ELK4 = molecular target: T8, ELK4 (Homo sapiens, UniProt P28324-2 1-405)
# T8 sequence: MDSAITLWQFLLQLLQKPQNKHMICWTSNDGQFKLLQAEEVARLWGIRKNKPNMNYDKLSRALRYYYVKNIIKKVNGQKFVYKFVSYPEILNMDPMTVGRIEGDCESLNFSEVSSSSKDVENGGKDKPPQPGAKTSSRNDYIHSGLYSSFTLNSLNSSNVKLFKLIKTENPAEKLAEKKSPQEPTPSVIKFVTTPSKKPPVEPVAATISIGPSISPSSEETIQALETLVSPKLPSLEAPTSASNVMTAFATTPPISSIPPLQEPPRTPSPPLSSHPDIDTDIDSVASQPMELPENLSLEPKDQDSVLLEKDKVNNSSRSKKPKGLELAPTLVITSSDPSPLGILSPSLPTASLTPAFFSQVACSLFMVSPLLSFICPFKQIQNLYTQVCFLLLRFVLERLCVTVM
# How it was run: as §1
# ETV1 = ETV1 (Homo sapiens, UniProt P50549 1-477)
# How it was run: as §1
# ERF = molecular target: T9, ERF (Homo sapiens, UniProt P50548 1-548)
# T9 sequence: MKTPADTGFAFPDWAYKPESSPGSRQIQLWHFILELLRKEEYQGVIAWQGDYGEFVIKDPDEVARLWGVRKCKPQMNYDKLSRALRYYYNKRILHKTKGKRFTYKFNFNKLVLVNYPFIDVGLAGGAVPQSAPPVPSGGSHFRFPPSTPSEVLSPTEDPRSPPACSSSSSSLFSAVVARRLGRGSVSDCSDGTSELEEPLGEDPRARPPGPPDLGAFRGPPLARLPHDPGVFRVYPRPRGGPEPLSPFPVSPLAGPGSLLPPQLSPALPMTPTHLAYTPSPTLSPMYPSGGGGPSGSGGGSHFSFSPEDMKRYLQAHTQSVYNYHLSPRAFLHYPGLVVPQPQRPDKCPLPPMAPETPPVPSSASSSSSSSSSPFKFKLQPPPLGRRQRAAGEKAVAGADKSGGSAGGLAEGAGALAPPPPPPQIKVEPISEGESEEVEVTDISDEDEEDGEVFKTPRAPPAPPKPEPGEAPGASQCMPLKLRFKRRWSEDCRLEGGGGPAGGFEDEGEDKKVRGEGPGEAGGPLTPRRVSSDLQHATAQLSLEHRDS
# How it was run: as §1
# ETS2 = molecular target: T10, ETS2 (Homo sapiens, UniProt P15036 1-469)
# T10 sequence: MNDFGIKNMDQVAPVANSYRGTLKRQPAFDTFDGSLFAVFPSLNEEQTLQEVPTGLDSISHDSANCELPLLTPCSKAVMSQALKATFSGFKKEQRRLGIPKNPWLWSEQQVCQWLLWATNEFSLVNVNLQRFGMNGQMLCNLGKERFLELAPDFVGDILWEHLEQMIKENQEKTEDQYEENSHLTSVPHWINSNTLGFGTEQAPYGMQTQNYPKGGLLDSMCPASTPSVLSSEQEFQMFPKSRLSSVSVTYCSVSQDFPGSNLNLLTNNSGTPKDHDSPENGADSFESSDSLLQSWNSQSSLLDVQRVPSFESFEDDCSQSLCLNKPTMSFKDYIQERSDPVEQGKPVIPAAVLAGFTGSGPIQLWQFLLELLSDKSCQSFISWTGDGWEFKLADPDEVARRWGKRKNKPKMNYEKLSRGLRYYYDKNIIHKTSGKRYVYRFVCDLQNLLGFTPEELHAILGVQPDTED
# How it was run: as §1
# ETV6 = ETV6 (Homo sapiens, UniProt P41212 1-452)
# How it was run: as §1
# ELF3 = molecular target: T11, ELF3 (Homo sapiens, UniProt P78545 1-371)
# T11 sequence: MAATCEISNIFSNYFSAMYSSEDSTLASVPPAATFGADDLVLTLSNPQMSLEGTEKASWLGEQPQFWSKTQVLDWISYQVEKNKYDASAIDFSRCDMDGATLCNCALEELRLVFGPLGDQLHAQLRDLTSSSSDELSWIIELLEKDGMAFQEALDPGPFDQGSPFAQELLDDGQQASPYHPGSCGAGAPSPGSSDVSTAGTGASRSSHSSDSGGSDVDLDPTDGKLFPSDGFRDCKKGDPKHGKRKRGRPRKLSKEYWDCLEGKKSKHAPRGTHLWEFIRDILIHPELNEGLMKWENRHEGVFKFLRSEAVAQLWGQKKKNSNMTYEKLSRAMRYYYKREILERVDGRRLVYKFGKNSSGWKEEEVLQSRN
# How it was run: as §1
# Chain of ETV1 (P50549 whole entry): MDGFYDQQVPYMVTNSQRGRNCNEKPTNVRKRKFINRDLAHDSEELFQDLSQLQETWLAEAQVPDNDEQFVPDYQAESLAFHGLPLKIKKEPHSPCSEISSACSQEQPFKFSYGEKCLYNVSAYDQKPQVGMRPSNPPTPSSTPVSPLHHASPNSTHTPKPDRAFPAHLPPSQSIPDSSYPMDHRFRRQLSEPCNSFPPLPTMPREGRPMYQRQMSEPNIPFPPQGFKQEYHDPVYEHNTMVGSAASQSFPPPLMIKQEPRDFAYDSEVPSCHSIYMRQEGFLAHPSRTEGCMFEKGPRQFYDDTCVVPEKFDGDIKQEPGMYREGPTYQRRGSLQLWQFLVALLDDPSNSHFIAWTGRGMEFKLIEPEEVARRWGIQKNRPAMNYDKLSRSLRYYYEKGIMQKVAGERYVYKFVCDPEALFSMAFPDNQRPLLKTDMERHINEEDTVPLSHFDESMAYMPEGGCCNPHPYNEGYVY
# Chain of ETV6 (P41212 whole entry): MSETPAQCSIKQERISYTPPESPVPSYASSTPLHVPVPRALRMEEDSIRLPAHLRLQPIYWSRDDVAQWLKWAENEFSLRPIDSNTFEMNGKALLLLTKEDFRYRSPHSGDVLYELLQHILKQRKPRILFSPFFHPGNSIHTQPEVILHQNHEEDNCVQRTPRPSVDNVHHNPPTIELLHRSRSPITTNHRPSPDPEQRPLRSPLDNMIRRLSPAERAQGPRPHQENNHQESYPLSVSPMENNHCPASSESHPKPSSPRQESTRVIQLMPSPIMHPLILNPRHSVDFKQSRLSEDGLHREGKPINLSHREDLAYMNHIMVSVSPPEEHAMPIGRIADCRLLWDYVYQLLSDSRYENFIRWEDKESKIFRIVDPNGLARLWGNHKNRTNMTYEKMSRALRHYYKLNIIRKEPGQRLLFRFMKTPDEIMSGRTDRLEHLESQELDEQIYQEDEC
# Chain of SPIB (Q01892 whole entry): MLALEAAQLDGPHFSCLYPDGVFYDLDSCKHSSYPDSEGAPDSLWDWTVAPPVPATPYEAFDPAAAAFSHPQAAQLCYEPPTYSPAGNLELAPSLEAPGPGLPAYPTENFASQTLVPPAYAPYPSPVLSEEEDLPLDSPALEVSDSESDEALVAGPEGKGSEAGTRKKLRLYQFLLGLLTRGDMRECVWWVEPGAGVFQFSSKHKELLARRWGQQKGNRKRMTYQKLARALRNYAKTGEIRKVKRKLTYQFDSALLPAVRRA
sequence,measurement,setting,value
GCCCGG,binding signal,ELK1,"1.03 fold enrichment (6-mer frequency, TF over GST control)"
same,binding signal,ETV7,"1.01 fold enrichment (6-mer frequency, TF over GST control)"
same,binding signal,ETV3,"1.07 fold enrichment (6-mer frequency, TF over GST control)"
AGCGTC,binding signal,ELK1,"1.05 fold enrichment (6-mer frequency, TF over GST control)"
same,binding signal,GABPA,"1.07 fold enrichment (6-mer frequency, TF over GST control)"
same,binding signal,ERG,"1.1 fold enrichment (6-mer frequency, TF over GST control)"
same,binding signal,SPIB,"1.04 fold enrichment (6-mer frequency, TF over GST control)"
same,binding signal,ELK3,"1.05 fold enrichment (6-mer frequency, TF over GST control)"
same,binding signal,SPIC,"1.11 fold enrichment (6-mer frequency, TF over GST control)"
same,binding signal,ELK4,"1.01 fold enrichment (6-mer frequency, TF over GST control)"
same,binding signal,ETV1,"1.04 fold enrichment (6-mer frequency, TF over GST control)"
same,binding signal,ERF,"1.07 fold enrichment (6-mer frequency, TF over GST control)"
same,binding signal,ETS2,"1.02 fold enrichment (6-mer frequency, TF over GST control)"
same,binding signal,ETV7,"1.06 fold enrichment (6-mer frequency, TF over GST control)"
same,binding signal,ETV3,"1.01 fold enrichment (6-mer frequency, TF over GST control)"
same,binding signal,ETV6,"1.02 fold enrichment (6-mer frequency, TF over GST control)"
GGCAAT,binding signal,ELK1,"1 fold enrichment (6-mer frequency, TF over GST control)"
same,binding signal,GABPA,"1 fold enrichment (6-mer frequency, TF over GST control)"
same,binding signal,ELF3,"1.01 fold enrichment (6-mer frequency, TF over GST control)"
same,binding signal,ERF,"1.02 fold enrichment (6-mer frequency, TF over GST control)"
CGAGGT,binding signal,ELK4,"1.06 fold enrichment (6-mer frequency, TF over GST control)"
same,binding signal,ETV7,"1.02 fold enrichment (6-mer frequency, TF over GST control)"
